Source: PubChem
Sampled rows, rich in hits. Any-hit rate of the full collection: about 5.9%.
TGFb inhibitor: qHTS for Inhibitors of TGF-b. HepG2 CAGA-GFP TGF-b/SMAD3 reporter, GFP fluorescence, 18 h; TGF-beta stimulated, 500 pg/mL final. Potency, µM (top dose mostly 46.1 µM), without a hit: top-dose activity, negative = inhibition, usual class: inhibitors. 410,000 tested, 1.2% active. AID 588855, 2011; note: % is set by controls: 0 for no effect and ±100 for the full control effect; nearly all actives have a fitted effect of over 65% in size
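Smad-responsive CAGA-GFP expression was quantified in HEPG2 cells exposed to compounds and 500 pg/mL final TGF-beta for 18 h at 37 degrees C; unstimulated wells defined full inhibition.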
ATXN viability: Viability Counterscreen for Primary qHTS for Inhibitors of ATXN expression | Potency, µM (top dose mostly 56.7 µM), usual class: cytotoxic | 400,000 tested, 0.49% active | S2 cells (HEK-293 line with an ATXN2-luciferase reporter) viability, CellTiter-Fluor protease fluorescence, 24 h | AID 651635, 2014; note: nearly all actives have a fitted effect of over 40% in size
KB-V1 cytotox: qHTS assay for MDR1-selective chemotherapeutics: Primary screen using the drug-selected MDR subline cells KB-V1; KB-V1 MDR cells viability, CellTiter-Glo, 72 h; Potency, µM (top dose mostly 46.1 µM), hits mostly cytotoxic; 400,000 tested, 3.4% active; note: % is set by controls: 0 for no effect and ±100 for the full control effect; nearly all actives have a fitted effect of over 60% in size
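Potencies derive from concentration-effect curves fitted to normalized luminescence (CellTiter-Glo) of KB-V1 cells treated for 72 h at 37 degrees C in phenol-red-free DMEM containing 10% FBS.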
KB-3-1 tox: qHTS assay for MDR1-selective chemotherapeutics: Primary screen using the parental adenocarcinoma cell KB-3-1; Potency, µM (doses to about 46.1 µM), hits mostly cytotoxic; KB-3-1 viability, CellTiter-Glo ATP luminescence, 72 h; AID 1347075, 2019; 400,000 tested, 1.4% active; note: % is set by controls: 0 for no effect and ±100 for the full control effect; nearly all actives have a fitted effect of over 60% in size
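Parental KB-3-1 viability, qHTS format: 72 h compound exposure, 37 °C; CellTiter-Glo; media-only wells and DMSO plates as controls; concentration-effect fits on corrected data.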
ATXN2 expr inh: Primary qHTS for Inhibitors of ATXN expression; Potency, µM (series often up to 57 µM), for the others: at the top dose activity change, negative = inhibition, most hits filed as inhibitors; 360,000 tested, 0.72% active; HEK-293 ATXN2-luciferase reporter, luminescence, 24 h; note: % is set by controls: 0 for no effect and ±100 for the full control effect; nearly all actives have a fitted effect of over 55% in size
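qHTS (up to 57 uM final) was run with 24 h compound exposure of reporter cells at 37 °C. Each well was multiplexed: SteadyGlo luminescence measured ATXN2-luciferase expression after a fluorogenic Gly-Phe-AFC viability readout (25 uM final).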
HepG2 tox: qHTS for Inhibitors of TGF-b: Cytotox Counterscreen; Potency, µM (doses to about 46.1 µM), for inactives: top-dose activity change, negative = cytotoxicity, actives largely listed as cytotoxic; 410,000 tested, 0.76% active; HepG2 CAGA-GFP viability, ATP luminescence, 18 h; AID 588856, 2011
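HepG2 CAGA-GFP cells (1000/well, DMEM with 1% FBS) received compound, then TGF-beta at 500 pg/mL final, and were incubated 18 hours at 37 degrees C. Viability was read by CellTiter-Glo luminescence. Media-only wells were set as complete cell-killing and DMSO as no toxicity.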
* marks the source's active call; other numbers are inactive results; i = inactive; ? = inconclusive; nt = not tested or not shown; ! = repeats disagree; [ ] = dose if it differs, or a comment. Calls come from the whole dose curve; as a rule, active = well fitted curve in the direction sought with a large enough effect; inconclusive = small, poorly fitted or top-dose-only effect, or another doubt; inactive = no such curve, though single readings can be large; an effect the other way counts as inactive or inconclusive. Potency is the fitted concentration of half-maximal effect.

SMILES | TGFb inhibitor | ATXN viability | KB-V1 cytotox | KB-3-1 tox | ATXN2 expr inh | HepG2 tox
COC(=O)c1sccc1NC(=O)Cc1ccc(OC)c(OC)c1 | 14% | i | i | i | 16% | -16%
CNc1nc(NCc2ccccc2)c2ccccc2n1 | ? | i | i | ? | ? | -35%
CCOc1ccccc1NC(=O)c1cccc(NC(=O)c2ccco2)c1 | 4% | ? | ? | 2.6µM* | -7% | -4%
CC(C)CN(CC(C)C)S(=O)(=O)N1CCC(C(=O)NCc2cccs2)CC1 | -12% | i | ? | i | -8% | -16%
CCOc1ccc(Nc2nc(NCCN3CCOCC3)nc(OC)n2)cc1 | 2% | i | 18µM* | i | -7% | -24%
CCc1cc2cccc(C)c2nc1SCC(=O)N1CCN(C(=O)c2ccco2)CC1 | 11% | ? | i | i | ? | 3%
COc1ccccc1-n1cc(CN2CCc3onc(-c4ccc(Br)cc4)c3C2=O)nn1 | nt | nt | ? | i | nt | nt
Cc1c(-c2cccc(NC(=O)Nc3ccccc3)c2)nc2ncccn12 | -4% | nt | nt | nt | nt | -8%
Cc1cc(N/N=C/c2cccc(Br)c2)nc2ccccc12 | -28% | i | 21µM* | i | 50% | -24%
CN(C)CCCNS(=O)(=O)c1ccc(NC2CCCCCC2)c([N+](=O)[O-])c1 | 22µM* | i | ? | 18µM* | -36% | -171%
COC(=O)CC1COc2ccccc2N1S(=O)(=O)c1ccc(Br)cc1 (stereo not given) | 16% | i | ? | i | nt | -7%
CC(C)Cn1c2c(c(O)c(C(=O)Nc3ccc(F)cc3)c1=O)CCCC2 | 9% | i | ? | i | 2% | -4%
COc1cc2c(c(OC)c1)C(c1cccc(F)c1F)CC(=O)N2 (stereo not given) | -3% | i | i | i | 2% | 2%
CC1Cc2ccccc2N1S(=O)(=O)c1cccc(C(=O)N2CCCCC2)c1 (stereo not given) | -28% | i | i | i | -5% | -20%
O=C(c1ccc(S(=O)(=O)c2ccccc2Cl)c([N+](=O)[O-])c1)N1CCCCCC1 | ? | ? | 2.3µM* | ? | ? | -20%
CCOC(=O)c1ccc(NC(=O)CSc2cc(=O)n(CC)c3ccccc23)cc1 | -2% | i | i | i | 7% | -7%
CCn1c(C)nc2cc(-c3nc4n(n3)Cc3ccccc3-4)ccc21 | -11% | i | ? | 5.8µM* | 0.4µM* | 1.3µM*
CCOC(=O)N1CCN(C(=O)CCc2ccc(S(=O)(=O)NCCc3ccccc3)cc2)CC1 | -8% | i | 16µM* | i | -6% | -7%
O=[N+]([O-])c1cc(C(F)(F)F)cc([N+](=O)[O-])c1NCCCNc1ccc([N+](=O)[O-])c2cccnc12 | -9% | i | 10µM* | i | -15% | 0%
O=C(NCC(c1cccnc1)N1CCN(c2ccccc2)CC1)OCc1ccccc1 (stereo not given) | -11% | i | 2.6µM* | i | -2% | -13%
CCN(CCCNC(=O)c1cc2cc3ccc(OC)cc3nc2s1)c1cccc(C)c1 | 13µM* | nt | i | i | -31% | 13µM*
CCN(CC)S(=O)(=O)c1ccc2c(c1)N(CC(=O)N1CCN(c3ccc(F)cc3)CC1)C(=O)CO2 | -5% | nt | nt | nt | nt | 0%
CCCOc1ccccc1C1NC(=O)NC(C)=C1C(=O)OCc1ccccc1 (stereo not given) | 0% | i | 21µM* | i | ? | -2%
CC(C)C1C(=O)N(Cc2cn(CCC3OCCO3)nn2)CCS(=O)(=O)N1Cc1ccc(-c2ccc(Cl)c(Cl)c2)cc1 (stereo not given) | ? | ? | i | ? | ? | -61%
O=C(NC(=S)N1CCN(c2nc(-c3ccccc3)cs2)CC1)c1cccnc1 | ? | i | 21µM* | i | -10% | -14%
SMILES | TGFb inhibitor | ATXN viability | KB-V1 cytotox | KB-3-1 tox | ATXN2 expr inh | HepG2 tox
O=C(NCCCN1CCN(c2cccc(Cl)c2)CC1)c1cnn(-c2ccc(F)cc2)c1-n1cccc1 | ? | ? | ? | ? | 35µM* | 10µM*
COc1cccc(OC)c1C(=O)Nc1ccc(N2CCN(C(=O)c3cccs3)CC2)cc1 | -6% | i | i | i | 2% | -24%
Cc1ccc(NC(=O)CSc2nc3c(cc2C#N)C(=O)CCC3)cc1S(=O)(=O)N(C)C | 2% | ? | i | i | -14% | -2%
COc1ccc(NC(=O)C(c2ccccc2)n2c(=O)c(-c3cc4ccccc4[nH]3)nc3ccccc32)cc1 (stereo not given) | nt | nt | i | i | nt | nt
Cc1cccc(C(=O)Nc2ccccc2SCC(=O)Nc2ccc(C)c(Cl)c2)c1 | -23% | ? | ? | 12µM* | ? | -5%
CCc1nc(SCc2nc3ccccc3[nH]2)c2oc3ccccc3c2n1 | ? | ? | 3.3µM* | i | -7% | -58%
CNC[C@H](O)[C@@H](O)[C@H](O)[C@H](O)CO | nt | i | nt | nt | 11% | nt
OC(CNc1ccnc2cc(Cl)ccc12)CNC1CCCCC1 (stereo not given) | ? | nt | ? | ? | 32µM* | -93%
CN1CCN(c2nc(-c3cccnc3)nc3ccccc23)CC1 | 7% | i | i | i | -15% | -31%
C=C(C)CNC(=S)N/N=C1\CCCCc2ccccc21 | ? | i | i | i | ? | 1%
CC(=O)/C(=N/Nc1ccccc1)Sc1nnc(CCc2ccccc2)n1-c1ccccc1 | -29% | i | 23µM* | i | -22%[11.3 µM] | -2%
COc1cccc(CN2CCN(C(=O)c3cc(-c4cccnc4)nc4ccc(C)cc34)CC2)c1 | -12% | i | 23µM* | i | -19% | -24%
CNCCC=C1c2ccccc2CCc2ccccc21 | 54% | i | 21µM* | i | -4% | -35%
Cc1ccc(Cn2cc(CN3CC(N4CCN(Cc5ccccc5F)CC4)CS3(=O)=O)nn2)cc1 (stereo not given) | nt | i | 10µM* | ? | -18% | nt
COc1ccc(C(C(=O)NC2CCCC2)N(Cc2ccco2)C(=O)c2snc(C(N)=O)c2N)cc1OC (stereo not given) | 10% | i | i | i | 0% | 5%
CC(C)Oc1ccc(CNC(=O)C2CCN(Cc3cc4ccccc4n3Cc3ccccc3)CC2)cc1 | 14% | i | i | ? | -8% | -2%
O=C(Nc1ccc(-c2nc3ccccc3[nH]2)cc1)C1CCCO1 (stereo not given) | 7% | i | ? | ? | -29% | 7.1µM*
